AHR act: human AHR activation; activation, % at 5 µM; AHR-responsive luciferase reporter cells, luminescence; P35869; 2.5% of 320,000 active; in the data active = activation above about 47%;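 note: 0% = vehicle wells and 100% = reference agonist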
ALR inh: human ALR oxidase inhibition via reduced H2O2. purified ALR, DTT oxidation, H2O2 HRP-luminol luminescence. inhibition, % (no concentration beside the values). 3.8% of 290,000 active. AID 485317;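 active = mean replicate inhibition above about 79%, with every replicate also reaching it, limit read from the data; inconclusive = only one of the two criteria met; inactive = mean below limit and not every replicate reaching it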
VLA-4 inh: inhibition in a human VLA-4 binding assay; P13612; VLA-4 expressing cells, ligand binding flow cytometry; inhibition, % (about 7 µM as worked out from the volumes in the protocol); 0.2% of 330,000 active; AID 2557; in the data active = inhibition above about 50%
Target sequence (P13612 whole entry, looked up): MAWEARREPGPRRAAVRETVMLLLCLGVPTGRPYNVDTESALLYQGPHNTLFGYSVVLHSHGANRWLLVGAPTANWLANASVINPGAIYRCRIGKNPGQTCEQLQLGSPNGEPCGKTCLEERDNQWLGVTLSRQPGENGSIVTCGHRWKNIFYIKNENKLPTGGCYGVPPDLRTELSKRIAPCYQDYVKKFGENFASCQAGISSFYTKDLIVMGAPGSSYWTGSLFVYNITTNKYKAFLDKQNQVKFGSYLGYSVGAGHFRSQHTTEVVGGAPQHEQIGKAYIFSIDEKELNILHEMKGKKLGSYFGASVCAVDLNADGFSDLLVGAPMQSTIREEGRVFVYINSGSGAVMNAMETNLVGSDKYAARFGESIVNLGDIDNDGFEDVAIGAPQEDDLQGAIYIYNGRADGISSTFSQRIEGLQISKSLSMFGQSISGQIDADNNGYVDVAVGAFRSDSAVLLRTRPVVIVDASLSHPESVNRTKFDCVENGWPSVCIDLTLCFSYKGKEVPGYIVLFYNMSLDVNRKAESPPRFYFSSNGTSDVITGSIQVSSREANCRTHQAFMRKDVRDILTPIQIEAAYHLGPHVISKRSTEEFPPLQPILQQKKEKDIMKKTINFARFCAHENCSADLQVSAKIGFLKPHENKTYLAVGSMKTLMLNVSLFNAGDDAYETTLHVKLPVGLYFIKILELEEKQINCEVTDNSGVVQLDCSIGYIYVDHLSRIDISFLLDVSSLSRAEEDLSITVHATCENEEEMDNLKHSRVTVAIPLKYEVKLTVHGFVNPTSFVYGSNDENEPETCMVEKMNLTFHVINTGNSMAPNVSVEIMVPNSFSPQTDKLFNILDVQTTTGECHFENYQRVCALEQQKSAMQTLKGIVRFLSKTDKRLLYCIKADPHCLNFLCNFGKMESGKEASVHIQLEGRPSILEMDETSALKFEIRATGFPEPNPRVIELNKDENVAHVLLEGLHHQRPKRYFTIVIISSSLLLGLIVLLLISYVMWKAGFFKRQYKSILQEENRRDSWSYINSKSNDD
Efflux pump inh: inhibitors of Candida antifungal efflux pumps expressed in yeast; S. cerevisiae Candida pump triplex, Nile Red efflux; inhibition, % at 10 µM; 0.44% of 330,000 active; AID 485275;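 active = plate passing quality check with inhibition over a set limit, or well fluorescence over plate mean plus 4 SD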;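 note: Nile Red retained in pooled yeast measured as flow cytometry median fluorescence; 0% = buffer negative control and 100% = Enniatin B positive control; higher means more Nile Red kept so more efflux inhibition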
SUMO Mot1 rescue: inhibitors of SUMOylation pathway: yeast Mot1-301 growth rescue. 1% of 320,000 active. growth rescue, % at 18.8 µM. AID 2716. S. cerevisiae Mot1-301 growth rescue, ATP luminescence, 38.5C; percent above DMSO median, 100 means doubled;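 active = every valid replicate shows activation above 250% relative to neutral control wells; inactive = the rest, any valid replicate at or below 250%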;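 note: OY570 slx delta 5 strain wells were the positive control but not used for scaling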
Bfl-1 A1 inh: inhibitors of the anti-apoptotic protein A1, read as caspase activation; AID 2462; MEF A1-2A-BIM cells, Caspase-Glo 3/7 luminescence, 3 h; percent of clofoctol response, vehicle zero; 0.066% of 330,000 active; caspase activation, % (concentration not given with the values);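 active = over half of replicate activation scores above 10%, or exactly half above 10 with the replicate mean above 10; inconclusive = replicate mean below 10 yet half the replicates above 10; inactive = over half of replicates below 10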
Yeast Mot1 SUMO: SUMO pathway inhibitors in yeast Mot1-301 growth | shares compounds with SUMO Mot1 rescue | S. cerevisiae Mot1-301 galactose growth, ATP luminescence, 24 h; -100 = growth of slx-deleted rescue strain | growth activity, percent, % at 42 µM | 2,300 tested, under 10 active | AID 493004;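 active = Signal drops as the depositor expects, and the fitted half-maximal dose is no more than ten times the top valid tested dose; inconclusive = Poor fit, or a flat curve whose signal drops by 30% to 70%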;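 note: more negative values mean stronger growth rescue toward the control strain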
Numbers without * were called inactive; i = inactive; ? = inconclusive; nt = not tested or not shown; + = active, no number. Sampled rows, rich in hits. Any-hit rate of the full collection: about 7.2%.

SMILES | AHR act | ALR inh | VLA-4 inh | Efflux pump inh | SUMO Mot1 rescue | Bfl-1 A1 inh | Yeast Mot1 SUMO
Cc1cccc(OCCN2CSC(=S)N(C)C2)c1 | 1.3 | nt | -8.5 | 0.0 | 371.5* | 1.6 | -0.2
COc1cccc2c3c(c(=O)[nH]c12)CC(C)(C)O3 | 1.0 | 13.5 | 0.8 | -0.1 | 566.1 | -0.4 | nt
COC(=O)C(NC(=O)c1c(C)nn(C)c1Cl)c1ccccc1 (stereo not given) | -0.4 | nt | 7.4 | -0.2 | -10.6 | 1.3 | nt
COc1ccc(CNC(=O)C2CCCN(c3ncnc4c3nc3n4CCCCC3)C2)cc1 (stereo not given) | 1.2 | -3.7 | -3.3 | 0.8 | 12.4 | -1.2 | nt
O=C(CSc1ncnc2nc[nH]c12)Nc1ccccc1C(F)(F)F | 3.8 | -2.3 | 5.9 | -0.1 | 727.1* | 0.8 | -0.2
N#C/C(=C\c1cn(-c2ccccc2)nc1-c1cccnc1)c1nnc2n1CCCCC2 | -1.8 | 22.1 | 31.8 | 0.2 | 396.9* | 0.5 | -0.2
CC(=O)Nc1cccc(C(=O)OCC(=O)NCc2ccc(F)cc2)c1 | 0.1 | nt | -23.4 | 0.0 | 453.4* | -0.1 | 0.0
CC(=O)c1cccc(N2C(=NC(=O)C3CCCCC3)SC3CS(=O)(=O)CC32)c1 (stereo not given) | -1.3 | -1.3 | -3.9 | -0.1 | 476.9* | -0.2 | 0.2
O=C(CCn1cnnn1)Nc1ccc(Cl)cc1Cl | -1.2 | -1.3 | -20.4 | -0.1 | 720.7* | 0.9 | 1.1
COc1ccc(C2CC(c3cccs3)=NN2c2nc(-c3ccccc3)cs2)cc1OC (stereo not given) | 12.6 | -20.6 | 0.7 | 0.1 | 10.1 | -0.7 | nt
Cc1cc(NCCCn2ccnc2)n2ncc(-c3ccccc3)c2n1 | 34.1 | nt | -0.4 | -0.1 | 7.1 | -4.0 | nt
CCCS(=O)(=O)N1CCCC(C(=O)NCCCN(C)Cc2ccccc2)C1 (stereo not given) | 2.2 | 1.0 | -5.9 | 0.2 | -21.8 | -0.6 | nt
O=C(CN1CCN(C(=O)C2CC2)CC1)Nc1cc(C(F)(F)F)cc(C(F)(F)F)c1 | 2.6 | -1.5 | 5.1 | 0.2 | 7.4 | 1.2 | nt
Nc1nc(NCc2ccccc2)nc(Nc2cccc(F)c2)c1[N+](=O)[O-] | 34.7 | 1.8 | 7.6 | 0.0 | 23.6 | -0.3 | nt
COc1ccccc1C(=O)NC(=S)Nc1ccc2[nH]c(=O)[nH]c2c1 | -1.8 | -2.7 | -9.2 | 0.0 | -13.6 | -2.3 | nt
O=C(c1ccc(CS(=O)(=O)c2ccccc2)o1)N1CCOCC1 | 3.2 | -42.8 | -21.9 | -0.2 | 371.6* | 0.3 | 1.5
CCOc1ccc2nc(C(C)O)[nH]c2c1 (stereo not given) | -1.4 | -7.6 | 8.4 | -0.1 | + | 0.7 | 1.1
Cc1ccc(CN(CCO)CCO)cc1 | 0.6 | -0.9 | -2.4 | -0.1 | -1.7 | 0.3 | nt
CC1CCCN(Cc2nc3c(c(=O)n(C)c(=O)n3C)n2Cc2c(F)cccc2Cl)C1 (stereo not given) | 0.5 | nt | -5.1 | 0.0 | -11.4 | 0.5 | nt
CN(Cc1ccc(OC(F)F)cc1)C(=O)c1ccc2c(=O)n3c(nc2c1)CCC3 | 0.9 | 0.7 | 2.7 | 0.1 | -4.5 | -0.2 | nt
Cc1c(NC(=O)CN2C(=O)NC(C)(c3ccc(OC(F)F)cc3)C2=O)c(=O)n(-c2ccccc2)n1C (stereo not given) | 4.0 | nt | 1.0 | -0.1 | 378.7* | 0.5 | 0.5
COc1ccc(OCCCC(=O)Nc2cc(Cl)ccc2-n2cncn2)cc1 | 17.1 | -4.5 | 4.0 | 0.1 | 337.9 | 0.9 | nt
O=C(CCN1C(=O)/C(=C\c2ccccc2Cl)SC1=S)Nc1cccnc1 | 2.9 | 1.5 | 14.5 | 0.2 | -1.9 | -0.2 | nt
COc1ccccc1Nc1nc(-c2sc(NC(=O)c3ccccc3)nc2C)cs1 | 27.5 | 7.3 | 7.2 | 0.1 | -15.2 | -6.2 | nt
O=C(CN1CCN(c2ccccc2)CC1)Nc1ccc2c(c1)OCCO2 | 0.1 | 55.3 | -3.2 | 0.0 | 1.8 | 0.9 | nt
SMILES | AHR act | ALR inh | VLA-4 inh | Efflux pump inh | SUMO Mot1 rescue | Bfl-1 A1 inh | Yeast Mot1 SUMO
Cc1nc2sc(C(c3ccccc3)N3CCC(O)CC3)c(O)n2n1 (stereo not given) | 1.0 | -1.4 | 5.2 | 0.1 | + | 0.6 | 0.8
CCC(Cc1ccccc1)NC(=O)C1CCN(c2nn3c(=O)cc(C)nc3s2)CC1 (stereo not given) | -0.7 | nt | 0.9 | -0.1 | 408.3* | -0.1 | 0.2
Cc1nc(NC(C)c2ccccc2)c2oc3ccccc3c2n1 (stereo not given) | 3.4 | -1.4 | 8.8 | 0.1 | 162.3 | -0.5 | nt
O=c1ccc2ccccc2n1Cc1cccc(F)c1 | 3.0 | 3.1 | 7.3 | -0.3 | 3.9 | ? | nt
O=C1c2ccccc2C(=O)N1CCc1c[nH]c2ccccc12 | 14.1 | 6.5 | 0.5 | 0.0 | nt | 1.7 | nt
O=Cc1ccc(O)cc1O | 0.5 | -18.2 | -8.4 | 0.0 | -9.3 | -0.2 | nt
C=CCN(CC=C)C(=S)NC(=O)c1ccc(-c2ccccc2)cc1 | 3.2 | -0.2 | -4.7 | 0.0 | 14.0 | 1.2 | nt
C/C(=C\C(=O)N1CCc2ccccc21)C(=O)O | 15.8 | 7.1 | 0.7 | -0.3 | 587.4* | 0.0 | 1.6
CC(=O)N(C(C)=O)c1c(C#N)c(C)n(-c2ccccc2)c1C(=O)c1ccccc1 | 7.1 | 7.3 | -2.3 | 0.2 | + | -0.5 | -0.6
CC(C)n1c(CN(C)c2ccccc2)nc2ccccc21 | 4.8 | 97.3* | 7.9 | 0.1 | 875.1* | -1.7 | 0.2
O=C(N=C1SC2CS(=O)(=O)CC2N1c1ccc(F)c(Cl)c1)C1CC1 (stereo not given) | 1.8 | nt | 14.5 | 0.1 | 517.7* | -0.3 | -0.2
O=C(CCC1CC(=O)Nc2ccccc21)NCc1cccnc1 (stereo not given) | 0.6 | nt | -18.8 | 0.1 | -5.6 | 0.9 | nt
COc1ccc(-c2nc(C(F)(F)F)c(OC)o2)cc1OC | -2.0 | -3.0 | 4.0 | -0.1 | -6.2 | 0.5 | nt
NNC(=O)c1oc2nc(-c3ccccc3)cc(-c3ccccc3)c2c1N | 30.0 | -1.7 | i | 0.7 | 477.0* | 0.0 | -0.2
O=C(CSc1ncn[nH]1)Nc1cccc(S(=O)(=O)N2CCCCCC2)c1 | -1.9 | -4.1 | 11.8 | 0.1 | 499.1* | 0.6 | 0.0
O=C(COC(=O)[C@@H]1CC(O)CN1S(=O)(=O)c1ccccc1[N+](=O)[O-])Nc1ccc2ccccc2c1 (stereo not given in full) | 29.3 | -9.8 | 10.7 | -0.2 | 494.5* | 0.3 | 0.1
Cc1ccc(C)c2sc(N)nc12 | 2.3 | -5.7 | 12.9 | -0.1 | 0.8 | 0.8 | nt
COc1ccc(C(=O)Nc2cccc(NC(=O)c3ccc(OC)c(OC)c3)n2)cc1OC | 14.4 | nt | 1.4 | 1.0 | 11.0 | -0.1 | nt

Compound activity (PubChem BioAssay)
